Here are results for 14 compounds from PubChem BioAssay (NCI).

Structures are written as SMILES. This is part of a sample that, as a whole, favours compounds with a hit. Of some 83,000 tested, about 20% had one in any assay.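 The endpoint reported here, percent growth, reads 100 for growth as untreated, 0 for no net growth and -100 for all cells dead.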 Unmarked numbers belong to inactive results. Activity calls are given as the source filed them. How the source made its calls: active means growth percent below 10; inactive means the rest.

This assay deals with MDA-MB-468 breast. Description: NCI-60 one-dose screen, 48 h (100 = growth as untreated, 0 = no growth, -100 = all killed). Particulars: 10 µM unless noted.
Consider `Cc1c(-c2ccc(C3CCCCC3)cc2)nc2ccc(F)cc2c1C(=O)O`, for which the growth is 74.4%.

Consider `O=C(Cc1nc2ccc([N+](=O)[O-])cc2nc1CC(=O)c1cccnc1)c1cccnc1`, for which the growth was 75.7%.

`C#CC(C)(O)[C@@H]1C[C@H](CC(=O)O)C1(C)C` (some centres undefined): the growth is 114%.

`Cc1cn(-c2cc(NC(=O)c3ccc(C)c(Nc4nccc(-c5cccnc5)n4)c3)cc(C(F)(F)F)c2)cn1`: the growth was 37.2%.

Take `CCCCCCCCCCCCCCCCCC1=NC(C)(C)CN1CCO`: the growth is -69% (active).

Consider `COc1cc(/C=C/C(=O)C(=Cc2ccc(F)c(F)c2)C(=O)/C=C/c2ccc(O)c(OC)c2)ccc1O`, for which the growth was 25.6%.

Consider `Cc1[nH]c(C(=O)Nc2ccccc2OCc2cccc(C(=O)N3CCC[C@@H](N)C3)c2)c(Cl)c1Cl`, for which the growth was -74% (active).

With `CCC([N+](=O)[O-])S(=O)(=O)c1ccc(C)cc1` (centres undefined), the growth was 91.3%.

In the case of `N=C1S/C(=C/c2ccc(-c3ccc4c(c3)C(=O)NC4=O)o2)C(=O)N1c1ccc(Br)cc1`, the growth was 51.6%.

Consider `COc1ccc(-c2csc(N/N=C/c3c(-c4ccc(S(C)(=O)=O)cc4)nc4ccccn34)n2)cc1`, for which the growth was 106%.

Take `c1ccn2nnnc2c1`: the growth was 107%.

As to `Cc1ccc(-c2nc3c(N=Nc4ccc(S(N)(=O)=O)cc4)c(N)nn3c(N)c2C#N)cc1`, the growth was 5.87% (active).

For the compound `COc1cc2nc3c(=O)n(CCN(C)C)cnn3c(=O)c2cc1OC`, the growth is 104%.

Turning to `COc1ccc(/C=C2\Oc3cc(OCCCN4CCCC4)ccc3C2=O)cc1`, the growth is 74.1%.
